The results in this text go back to PubChem BioAssay.

SMILES strings stand for the structures. The source made the active and inactive calls. Unless noted, the rule behind the calls is not given here.

A short description of test [1]: HepG2 liver cancer cell viability effects, profiling panel, resazurin fluorescence, 24 h, PK04 Diversity Set (AID 1172). Note: test concentration not given here. The note with it: higher = more signal.
Test [2] in a line: basal S. cerevisiae growth modulation, no modifier, primary screen, OD600, strain BY4716, 24 h, basal condition (AID 1173). The note with it: OD600, 24 h, higher = more signal, called active from +8 up or from −8 down.
A short description of test [3]: MM1S myeloma cell viability, profiling panel, resazurin fluorescence, basal, 24 h, PK04 Diversity Set (AID 1174).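 Note: MM1S multiple myeloma cell line; test concentration not given here.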 The note with it: higher = more signal, called active from +8 up or from −8 down.
Test [4] concerns the target Dihydroorotate dehydrogenase (quinone), mitochondrial (Plasmodium falciparum (isolate 3D7)) (UniProt Q08210). The test can be described thus: PfDHODH enzyme inhibitors, primary screen, biochemical, C-terminal His tag, absorbance 600 nm (AID 1175).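 Note: recombinant parasite enzyme with a five histidine tag at its C terminus; test concentration not given here.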 As to conditions: DCIP absorbance 600 nm, higher = more signal, called active from +8 up or from −8 down.
Test [5] can be described thus: P. aeruginosa biofilm formation inhibitors, primary screen, strain PAO1, LB-PBS medium, absorbance 600 nm (AID 1176). Note: test concentration not given here. The note with it: P. aeruginosa PAO1 growth/biofilm, A600, 12 h; higher = more signal.
Test [6] can be described thus: S. cerevisiae RM11-1a growth modifiers, primary screen, strain RM11-1a, OD600, basal, 24 h (AID 1177).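 Note: cultures grown under basal conditions with no added stressor; test concentration not given here.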 The note with it: OD600, 24 h, higher = more signal, called active from +8 up or from −8 down.
Test [7] is described as follows: E. coli acrAB mutant growth effects, primary screen, E. coli filamentation inducers, strain DRC39, OD650, 24 h (AID 1178).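 Note: growth measured as culture turbidity by optical density at 650 nm; test concentration not given here.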 The note with it: higher = more signal, called active from +8 up or from −8 down.
Test [8] is described as follows: E. coli acrAB mutant growth effects, primary screen, E. coli filamentation inducers, strain DRC39, OD650, 48 h (AID 1179).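 Note: screen aims at cell division blockers that make cells filament.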 The note with it: E. coli DRC39 delta-acrAB growth, higher = more signal, called active from +8 up or from −8 down.
Test [9] in a line: RPMI8226 myeloma cell viability, profiling panel, resazurin fluorescence, basal, 24 h, PK04 Diversity Set (AID 1180).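 Note: RPMI8826 multiple myeloma cell line at 5000 cells per well; test concentration not given here.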 As to conditions: higher = more signal.
For test [10], the target named is E3 ubiquitin-protein ligase XIAP (Homo sapiens) (UniProt P98170). The test can be described thus: XIAP binders, primary screen, biophysical, small-molecule microarray, fluorescence 635 nm (AID 1181).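 Note: score merges 667 nm emission and signal to noise over triplicate slides.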 As to conditions: small-molecule microarray binding, higher = more signal.
Sequence of E3 ubiquitin-protein ligase XIAP (Homo sapiens) (P98170 whole entry, looked up): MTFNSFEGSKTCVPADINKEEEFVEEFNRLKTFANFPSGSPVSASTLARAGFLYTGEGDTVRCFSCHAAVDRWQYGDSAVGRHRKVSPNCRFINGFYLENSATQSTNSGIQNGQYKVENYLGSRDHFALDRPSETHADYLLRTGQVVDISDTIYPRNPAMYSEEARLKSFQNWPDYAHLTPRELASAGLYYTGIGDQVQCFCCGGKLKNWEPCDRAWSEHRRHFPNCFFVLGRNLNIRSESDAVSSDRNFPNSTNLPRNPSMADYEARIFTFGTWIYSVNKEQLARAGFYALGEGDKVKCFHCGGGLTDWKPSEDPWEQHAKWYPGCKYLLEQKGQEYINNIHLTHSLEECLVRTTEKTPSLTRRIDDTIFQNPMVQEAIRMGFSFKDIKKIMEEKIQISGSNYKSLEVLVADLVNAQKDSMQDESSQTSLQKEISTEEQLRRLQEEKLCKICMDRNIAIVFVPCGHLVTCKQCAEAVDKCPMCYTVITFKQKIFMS

Sequence of Dihydroorotate dehydrogenase (quinone), mitochondrial (Plasmodium falciparum (isolate 3D7)) (Q08210 whole entry, looked up): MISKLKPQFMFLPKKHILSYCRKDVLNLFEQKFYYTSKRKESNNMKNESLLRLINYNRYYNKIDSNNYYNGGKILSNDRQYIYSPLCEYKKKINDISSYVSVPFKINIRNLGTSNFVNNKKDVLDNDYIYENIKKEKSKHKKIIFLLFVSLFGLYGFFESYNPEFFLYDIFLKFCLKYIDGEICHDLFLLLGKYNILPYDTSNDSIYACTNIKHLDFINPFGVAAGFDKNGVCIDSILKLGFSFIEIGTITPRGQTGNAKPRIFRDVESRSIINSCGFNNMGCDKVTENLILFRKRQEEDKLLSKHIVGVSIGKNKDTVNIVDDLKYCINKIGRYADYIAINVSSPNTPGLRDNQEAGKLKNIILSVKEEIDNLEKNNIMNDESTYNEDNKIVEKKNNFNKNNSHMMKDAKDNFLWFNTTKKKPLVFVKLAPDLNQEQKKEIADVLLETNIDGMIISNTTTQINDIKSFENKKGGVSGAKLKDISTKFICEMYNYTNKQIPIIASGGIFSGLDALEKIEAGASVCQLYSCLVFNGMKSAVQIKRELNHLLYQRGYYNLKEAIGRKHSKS

As for `COC(=O)C(CC#Cc1ccc2c(c1)[C@]1(C(=O)N2)[C@H](C(=O)N2CCCCCCC2)[C@H]2C(=O)O[C@H](c3ccccc3)[C@H](c3ccccc3)N2[C@@H]1c1ccccc1OCCO)C(=O)OC`, the z-score in test [1] was -0.198; in test [2] it was 0.946 (inactive); in [3], -0.0924 (inactive); in test [5], 1.22 (inactive); in [6], 0.0478 (inactive); in test [7], -1.19 (inactive). Also, the z-score was -0.513 (inactive) in [8] and 0.218 in test [9]. The results for the composite z-score in [4] and in [10] were -4.91 (inactive) and 2.41, respectively.

As to `O=C1OCCC/C=C\[C@H]2OC34C=CCN(Cn5nnc6ccccc65)C(=O)[C@H]3N(CCCO)C(=O)[C@@H]4C12` (stereo not given in full), the z-score is 0.558 in [1]; 0.351 (inactive) in [2]; 0.42 (inactive) in [3]; 0.77 (inactive) in test [5]; -0.44 (inactive) in test [6]; 0.339 (inactive) in test [7]. Besides, the z-score was 0.0024 (inactive) in test [8] and 0.702 in [9]. Moreover, the composite z-score was -0.0502 (inactive) in test [4] and 0.301 in [10].

Regarding `O=C1OCCC=C[C@H]2OC34C=CCN(c5ccc6ccccc6c5)C(=O)[C@H]3N(CCCCCCO)C(=O)[C@@H]4C12` (stereo not given in full), the z-score in test [1] was 0.523; in test [2] it was -0.546 (inactive); in test [3], -0.0449 (inactive); in [5], -0.497 (inactive); in [6], 0.522 (inactive); in [7], 0.982 (inactive). In addition, the z-score was 1.29 (inactive) in test [8] and 0.868 in test [9]. For the same compound, the composite z-score was 0.401 (inactive) in test [4] and -0.0953 in [10].

With `Oc1ccc2cc[n+](Cc3cccc(OC(F)(F)F)c3)cc2c1`, the z-score in [1] is -0.975; in test [2] it was 0.236 (inactive); in test [3], -0.304 (inactive); in [5], 0.0061 (inactive); in test [6], 0.585 (inactive); in test [7] it was 0.4 (inactive). Also, the z-score in [8] was 0.743 (inactive); in [9] it was -1.07. Moreover, the composite z-score was -1.09 (inactive) in [4] and 0.202 in test [10].

`COCCOC(=O)N1C(=O)[C@@]2(c3cc(C#CC4=CCCCC4)ccc31)[C@H](c1ccc(OCCO)cc1)N1[C@H](c3ccccc3)[C@H](c3ccccc3)OC(=O)[C@H]1[C@@H]2C(=O)Nc1nc2ccccc2s1`: the z-score was 1.16 in test [1]; 1.65 (inactive) in test [2]; -0.396 (inactive) in [3]; 3.34 (inactive) in test [5]; 2.68 (inactive) in test [6]; -0.169 (inactive) in test [7]. In addition, the z-score in test [8] was 0.422 (inactive); in test [9], 0.584. Also, the composite z-score is 0.123 (inactive) in [4] and 0.061 in test [10].

With `[N-]=[N+]=Nc1ccccc1[C@@H]1OC(c2ccc(OCCCO)cc2)=N[C@]1(CCS(=O)(=O)c1ccccc1)C(=O)N1CCCCC1`, the z-score in test [1] is -0.644; in test [2] it was 1.69 (inactive); in [3] it was -1.66 (inactive); in test [5], 0.687 (inactive); in test [6] it was 2.08 (inactive); in [7] it was -0.0955 (inactive). Besides, the z-score in test [8] is -0.933 (inactive); in [9], -1.81. Further, the composite z-score in test [4] is 1.06 (inactive); in [10] it was -0.202.

On to `O=C1NC(=O)C2C1C=CC(C(O)c1cccs1)N2Nc1ccccn1` (stereo not given), for which the z-score in test [1] is -0.687; in [2], 0.0408 (inactive); in test [3], -1.71 (inactive); in test [5], 0.916 (inactive); in [6] it was 0.623 (inactive); in [7] it was -0.0795 (inactive). The figures for the z-score in test [8] and in [9] were 0.0691 (inactive) and 0.398, respectively. In addition, the composite z-score in test [4] was 0.566 (inactive); in test [10] it was 0.174.

With `[N-]=[N+]=Nc1ccccc1[C@@H]1OC(c2ccc(OCCCO)cc2)=N[C@]1(CCS(=O)(=O)c1ccccc1)C(=O)O`, the z-score is 0.97 in [1]; -0.14 (inactive) in test [2]; -0.3 (inactive) in [3]; -0.884 (inactive) in test [5]; 0.82 (inactive) in test [6]; 0.277 (inactive) in [7]. Further, the z-score is 0.82 (inactive) in test [8] and 0.205 in [9]. In addition, the composite z-score was -23.4 (active) in [4] and 0.125 in [10].

With `COc1ccc(C#Cc2ccc3c(c2)[C@]2(C(=O)N3)[C@H](C(=O)N3CCN(c4ncccn4)CC3)[C@H]3C(=O)O[C@H](c4ccccc4)[C@H](c4ccccc4)N3[C@@H]2c2ccc(O)cc2)cc1`, the z-score in test [1] is -0.795; in [2], 0.21 (inactive); in test [3], 0.0492 (inactive); in [5] it was 0.999 (inactive); in [6], 0.881 (inactive); in [7] it was -0.423 (inactive). Besides, the z-score in test [8] is 0.182 (inactive); in test [9] it was 0.225. The composite z-score in test [4] was -3.34 (inactive); in test [10], -0.0149.

In the case of `CO[C@H]1O[C@H](CO)[C@@H](OC(=O)Nc2ccc(C(F)(F)F)cc2)[C@H](OC(=O)Nc2ccccc2)[C@@H]1OC(=O)Nc1ccccc1`, the z-score in test [1] is -0.5; in [2], -0.332 (inactive); in [3], -1.34 (inactive); in [5] it was 0 (inactive); in test [6] it was 0.0212 (inactive); in test [7], 0.886 (inactive). Besides, the z-score in test [8] was -0.053 (inactive); in test [9], -0.771. Besides, the composite z-score in test [4] is -0.798 (inactive); in test [10], 0.0468.

For the compound `[N-]=[N+]=NCc1ccccc1[C@H]1OC(c2ccc(OCCCO)cc2)=N[C@@]1(Cc1ccccc1)C(=O)O`, the z-score in test [1] was 1.31; in [2], -3.06 (inactive); in [3], -0.967 (inactive); in test [5], -0.0862 (inactive); in test [6] it was 0.816 (inactive); in test [7] it was -1.13 (inactive). The z-score in test [8] was -0.835 (inactive); in test [9], 0.273. Moreover, the composite z-score in [4] was -0.055 (inactive); in test [10], -0.205.

With `Cc1c(NC(=O)/C(C#N)=C/C=C/c2ccccc2)c(=O)n(-c2ccccc2)n1C`, the z-score is -0.0273 in [1]; -0.0874 (inactive) in [2]; -0.335 (inactive) in [3]; 0.242 (inactive) in test [5]; -0.74 (inactive) in [6]; 1.39 (inactive) in [7]. Further, the z-score in test [8] was 0.0139 (inactive); in test [9], 0.161. Further, the composite z-score in test [4] is 0.316 (inactive); in [10], 0.313.

As for `CC(C)[Si]1(C(C)C)O[C@@H](c2ccccc2)c2cc(-c3ccc(-c4ccc(Cl)c(Cl)c4)o3)nc(CCc3ccccc3)c21`, the z-score in [1] is -0.662; in [2] it was -3.29 (inactive); in test [3], -0.701 (inactive); in test [5], 0.726 (inactive); in test [6], 0.144 (inactive); in [7], 0.231 (inactive). Besides, the z-score is -0.0564 (inactive) in test [8] and -0.622 in test [9]. Besides, the composite z-score in [4] was -0.231 (inactive); in [10], -0.27.
